About 83,000 compounds went through this panel and 20% of them were active in at least one assay; those are over-represented in the sample as a whole.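 Note: values are percent growth. 100 is the growth of untreated cells, values between 100 and 0 indicate rising inhibition; between -100 and 0 indicates cell death.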 Unmarked numbers belong to inactive results. Activity calls are given as the source filed them.

The assay deals with HCT-15 colon. Description: NCI-60 one-dose screen, 48 h (100 = growth as untreated, 0 = no growth, -100 = all killed). To be noted: 10 µM unless noted. How it is done:
Growth inhibition of the HCT-15 human tumor cell line is measured as a screen for anti-cancer activity. Cells are grown in 96 well plates and exposed to the test compound for 48 hours. Compounds are tested at a single concentration, which is 10^-5 M for most compounds. The reported endpoint is percent growth (GI% or GIPRCNT), where numbers from 0 - 100% represent growth inhibition, and numbers from -100% - 0 represent cell death. For example, a value of 40 represents 60% growth inhibition. A value of 0 means no net growth occurred over the course of the experiment. A value of -40 indicates 40% of cells at the beginning of the experiment died by the end of the experiment. A value of -100 means all cells are dead at the end of the experiment.
NCI-60 Human Tumor Cell Lines Screen was performed using the standard one-dose NCI protocol, which is described in more detail at https://dtp.cancer.gov/discovery_development/nci-60/default.htm.
Compounds with GIPRCNT values below 10 were considered active. Activity score was based on GIPRCNT using the following formula: […]
Score is 0 for GIPRCNT values of 100 or above, 50 for GIPRCNT values of 0, and 100 for GIPRCNT values of -100.
For the compound `Fc1ccc(CNCCNc2ncnc3c2cnn3-c2ccccc2)cc1`, the growth is 92.4%.

For the compound `CCOc1cc2c(Cl)ncnc2c(OCC)c1OCC`, the growth was 55.1%.

Turning to `CCCCC(CC)OC(=O)C(Br)CC` (stereo not given), the growth was 105%.

As to `CCOC(=O)CC(=O)OC`, the growth is 102%.

`CCCCCCCCCCCCNC(=O)[C@H]1CSC(c2cc3ccccc3s2)N1` (stereo not given in full): the growth was -34.1% (active).

On to `CC(C)(C)n1cc(-c2ccnc(NCCCNS(=O)(=O)c3ccc(C(F)(F)F)cc3)c2)c(-c2cccc(O)c2)n1`, for which the growth is -55.6% (active).

As for `COc1cc(C(=O)/C=C/c2c(C)n([O-])c3ccc(C(F)(F)F)cc3[n+]2=O)cc(OC)c1OC`, the growth is 86.1%.

For the compound `Cc1cc(N/N=C/c2nc(-c3ccc(Br)cc3)oc2C)c2cc(Br)ccc2n1`, the growth was 6.22% (active).

`CCCCCCCCCCCCNC(=O)[C@H]1CSC(c2ccsc2)N1` (stereo not given in full): the growth is -71.4% (active).

For the compound `O=C(Nc1ccncc1)C(=O)c1cn(S(=O)(=O)c2ccccc2F)c2ccccc12`, the growth was 31.7%.

`O=C(Nc1ccc2c(c1)OCCO2)C(=O)c1c[nH]c2ccccc12`: the growth is 33.5%.

Turning to `COc1cc(/C(C#N)=C/c2ccc3c(c2OC)OCO3)cc2c1OCO2`, the growth was 33%.

`COc1cc2c(cc1OCCCCCn1c3ccccc3c3ccccc31)N=C[C@@H]1CCCN1C2=O`: the growth is -74.3% (active).

With `COc1ccc(-c2nc(/C=N/Nc3cc(C)nc4ccc(Cl)cc34)c(C)o2)cc1`, the growth is -91.5% (active).

Regarding `CCCCCCCCC(C)OC(=O)c1nn(C(C)=O)c2ccccc12` (stereo not given), the growth is 101%.

Take `CCCCCCCCCCCCCCCCCCNC(=O)[C@H]1CSC(c2ccc(OC)cc2O)N1` (stereo not given in full): the growth was 80.7%.

In the case of `O=C(Nc1cccc(-n2cc(-c3ccncc3)c(-c3ccc(Cl)c(O)c3)n2)c1)c1ccc(N2CCOCC2)c(C(F)(F)F)c1`, the growth was 26.2%.

Take `C=C1C(=O)O[C@H]2[C@H]1CC/C(Cn1cc(CNC(=O)/C=C/c3c[nH]c4ccccc34)nn1)=C\CC[C@@]1(C)O[C@@H]21`: the growth is 94.4%.

Take `O=C1/C(=C/c2ccccc2)Oc2ccc(O)c(I)c21`: the growth was 94.5%.

As to `CCOC(=O)c1ccc2c(c1)nc(-c1ccc(OCc3ccccc3)c(OC)c1)n2-c1cc(C(C)(C)C)[nH]n1`, the growth was 59.4%.

`c1ccc(-c2cn(-c3ccccc3)c(-c3ccccc3)n2)cc1`: the growth is 60.9%.

Consider `COc1ccc2c(c1)NC1=C(C(=O)OC1)C2c1cc(OC)c2c(c1)OCO2` (stereo not given), for which the growth is 16.5%.

In the case of `CN(CCCCCl)P(=O)(OCc1ccc([N+](=O)[O-])o1)C(F)(F)C[C@H](NC(=O)CNC(=O)c1ccc(N=[N+]=[N-])cc1)C(=O)NCCc1ccc(O)cc1` (stereo not given in full), the growth is 103%.

For `Cc1ccc(CSC(=N)N)cc1C`, the growth was 116%.

On to `O=[N+]([O-])c1ccc(/C=C/C2(CCl)OCCO2)cc1`, for which the growth is 109%.

Consider `CN1CCN(Cc2ccc(NC(=O)c3cncc(C#Cc4cnc(N)c5ccncc45)c3)cc2C(F)(F)F)CC1`, for which the growth was 10.9%.

With `O=C(O)Cc1cccc(=O)c(O)c1C(=O)O`, the growth was 106%.

As to `C[n+]1c(/C=C/c2c(O)ccc3ccccc23)ccc2ccccc21`, the growth was 21.6%.

Take `OB(O)c1cccc(-c2nc3ccc4[nH]ncc4c3c3c2CCCC3)c1F`: the growth was 35.2%.

With `CN(C)c1cccc2c(S(=O)(=O)/N=C(\N)Nc3nc4ccccc4s3)cccc12`, the growth was 42.9%.

With `CN(C)CCOC(=O)Nc1ccccc1Cl`, the growth is 103%.

For the compound `O=c1ccn(C2CC(O)C(O)C(CO)O2)c(=O)[nH]1` (stereo not given), the growth is 117%.

Take `COc1ccc(-c2[nH]nc(N)c2-c2cc(OC)c3c(c2)OCO3)cc1`: the growth was 46%.

Regarding `Cc1c(C(=O)/C=C/c2csc3ccccc23)[n+](=O)c2ccccc2n1[O-]`, the growth is 48.7%.

As for `COc1ccc(/C=N\NC(=O)CN2CCN(c3cc4c(cc3F)c(=O)c(C(=O)N/N=C/c3ccc(OC)c(OC)c3)cn4C3CC3)CC2)cc1OC`, the growth is 98%.

For `Cc1ccc(S(=O)(=O)c2nc(-c3ccccc3)oc2S(C)(=O)=O)cc1`, the growth was -14.2% (active).

As to `C=C1CCC2C(C)(CO)C(O)CCC2(C)C1CC(NCc1ccccc1)C1=CCOC1=O` (stereo not given), the growth was 105%.

Consider `O=[N+]([O-])c1ccc(-c2cn(-c3ccccc3)c(-c3ccccc3)n2)cc1`, for which the growth is 95.2%.

Turning to `O=c1cc(Cc2ccc([N+](=O)[O-])cc2)[nH]c(=O)[nH]1`, the growth was 96.6%.

For `COc1ccc(/C=C\c2cc(OC)c(OC)c(OC)c2)cc1OC(=O)c1cccc(Cn2cc(CCOC(=O)c3cccc(Cn4nnc5c4C(=O)c4ccccc4C5=O)c3)nn2)c1`, the growth was 10.5%.

(Values after PubChem BioAssay (NCI).)
